Data: PubChem BioAssay (Tox21)
Results filed as inconclusive are left out. Entries that show only a call come without a potency. Calls of active or inactive are those of the source. Calls follow the shape of the dose curve; as a rule, active = well fitted cell-killing curve with a large enough effect in the repeat runs; inconclusive = weak or mixed curves; inactive = no such curve, though single readings can be large or run the other way.

Experiment: qHTS assay for identifying genotoxic compounds that show differential cytotoxicity against isogenic chicken DT40 cell lines with known DNA damage response pathways - Rad54/Ku70 mutant cell line (AID 743015); also: nearly all actives have a fitted effect of over 60% in size
Details: DT40 Rad54/Ku70 mutant viability, CellTiter-Glo, 40 h; series mostly up to 66.8 µM
Description: National Center for Advancing Translational Sciences [NCATS]
NIH Chemical Genomics Center [NCGC]
U.S. Environmental Protection Agency [EPA]
National Institutes of Environmental Health Sciences [NIEHS]
National Toxicology Program [NTP]
U.S. Food and Drug Administration [FDA]
DNA repair pathways play a critical role in cellular homeostasis by repairing DNA damage induced by endogenous processes and xenobiotics. Isogenic chicken DT40 cell lines deficient in different DNA repair pathways can be used to identify genotoxic compounds and aid in characterizing the nature of the DNA damage induced. Two DNA repair-deficient cell lines with disrupted genes, Rad54/Ku70 or Rev3, were used to screen the Tox21 10K compound library. Possible genotoxicity was based on the presence of a significant increase in cytotoxicity in one or more of the DNA repair-deficient cell lines compared to that observed in the parental DNA repair-proficient cell line. CellTiter Glo viability assay (Promega, Madison, WI) was used to measure cell viability in these cells after compound treatment. This assay includes the data from the Rad54/Ku70 mutant cell line.
Tox21 Assay Protocol Summary:
300 DT40 mutant cells in 5 uL/well were dispensed into white, solid-bottom 1536-well plates using a Multidrop Combi (ThermoFisher Scientific, Waltham, MA) dispenser. After the assay plates were incubated at 37 C/5% CO2 for approximately 0.5 hour, 23 nL of compounds dissolved in DMSO, positive controls or DMSO only was transferred into the assay plate by a pintool work station (Kalypsys, San Diego, CA). The assay plates were incubated at 37 C/5% CO2 for 40 hours. After 5 uL per well of CellTiter-Glo reagent was added into each well of the assay plates, the plates were incubated for 30 min at room temperature and the luminescence intensity of the plates was measured using a ViewLux (PerkinElmer, Shelton, CT) plate reader.
Potency is read from the fitted curve at half-maximal effect.

Structure (SMILES) | Potency
Cc1c(N=C=O)cccc1N=C=O | inactive
CCC[Si](OC)(OC)OC | inactive
CC1(COc2ccc(CC3SC(=O)NC3=O)cc2)CCCCC1 (stereo not given) | 11.9 µM (active)
CCCCCCCCOCCCN | 6.86 µM (active)
CCCCCCCCS | inactive
O=C(O)c1cc(C(=O)O)c(C(=O)O)cc1C(=O)O | inactive
CCCCC(CC)COCCC#N (stereo not given) | inactive
CCCCCCC/C=C/C=O | 43.3 µM (active)
C[C@H](CN1CCCC1)C(=O)c1ccc(C(F)(F)F)cc1 | 8.41 µM (active)
O=S(=O)(O)c1cc(Cl)c(Cl)cc1Cl | inactive
CC/C=C/CCO | inactive
OCCCO | inactive
O=C(O)CNc1ccccc1 | inactive
O=C(Cl)c1ccc(F)c(Cl)c1 | inactive
CCOc1ccccc1O | inactive
Clc1nc2ccccc2nc1Cl | inactive
Clc1cc(Cl)c2c(c1)N=C1CCCCCN1C2 | 13.3 µM (active)
Cc1c(Cl)cccc1[N+](=O)[O-] | inactive
FC(F)(Cl)C(F)(Cl)Cl | inactive
Nc1ccc(F)cc1F | inactive

Structure (SMILES) | Potency
CC(=O)c1ccc(Cl)c(Cl)c1Cl | inactive
CCCC1CCOC(C)S1 (stereo not given) | inactive
CC(=O)S[C@H](C(=O)N[C@H]1Cc2ccccc2[C@H]2CCC[C@@H](C(=O)O)N2C1=O)C(C)C | inactive
CCCCCCCCCCCCCCCCN | inactive
CC(C)Oc1ccccc1O | inactive
CC(C)=CCC[C@H](C)CCO | 19.3 µM (active)
Oc1ccc(CCNCCCCCCNCCc2ccccc2)cc1O | 26.6 µM (active)
CC(C)CCCCCCCOC(=O)c1ccc(C(=O)OCCCCCCCC(C)C)c(C(=O)OCCCCCCCC(C)C)c1 | inactive
NCCOCCOCCN | 24.3 µM (active)
COc1ccc(CN(CCN(C)C)c2ncccn2)cc1 | inactive
C/C(=C\C(C)CC(C)CC(C)C)C1CC(=O)OC1=O (stereo not given) | inactive
SCCOCCOCCS | inactive
CC1(C)CC(=O)CC(C)(C)N1 | inactive
CC(C)(Cc1c[nH]c2ccccc12)NCC(O)COc1ccccc1C#N (stereo not given) | 16.8 µM (active)
CC1=C(C)C(=O)C(CCCCC#CCCCC#CCO)=C(C)C1=O | 11.9 µM (active)
O=C(O)c1cccc(C(=O)O)c1C(=O)O | inactive
Nc1cccc2c(=O)[nH][nH]c(=O)c12 | inactive
C[Si](C)(C)O[Si](C)(C)O[Si](C)(C)C | inactive
CCc1ccc2c(c1)C(=O)c1ccccc1C2=O | inactive
CC(C)(C)c1ccc(CCC=O)cc1 | inactive
